Bioassay records: PubChem, Johns Hopkins Ion Channel Center
This is a sample that favours compounds with a hit; in the whole collection about 1.6% have one here.
KCNQ2 inh: inhibitors of rat KCNQ2 potassium channel | B-score at 10 µM | AID 2156 | 310,000 compounds, 1.1% hits | O88943 | CHO-K1 KCNQ2, FluxOR thallium flux, 20 min; active compounds read low;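 active = fluorescence ratio B-score at most minus 3 library SDs, with starting brightness B-score within 2 library SDs, cut at about -5.5 in these data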
Target sequence (O88943 whole entry, looked up): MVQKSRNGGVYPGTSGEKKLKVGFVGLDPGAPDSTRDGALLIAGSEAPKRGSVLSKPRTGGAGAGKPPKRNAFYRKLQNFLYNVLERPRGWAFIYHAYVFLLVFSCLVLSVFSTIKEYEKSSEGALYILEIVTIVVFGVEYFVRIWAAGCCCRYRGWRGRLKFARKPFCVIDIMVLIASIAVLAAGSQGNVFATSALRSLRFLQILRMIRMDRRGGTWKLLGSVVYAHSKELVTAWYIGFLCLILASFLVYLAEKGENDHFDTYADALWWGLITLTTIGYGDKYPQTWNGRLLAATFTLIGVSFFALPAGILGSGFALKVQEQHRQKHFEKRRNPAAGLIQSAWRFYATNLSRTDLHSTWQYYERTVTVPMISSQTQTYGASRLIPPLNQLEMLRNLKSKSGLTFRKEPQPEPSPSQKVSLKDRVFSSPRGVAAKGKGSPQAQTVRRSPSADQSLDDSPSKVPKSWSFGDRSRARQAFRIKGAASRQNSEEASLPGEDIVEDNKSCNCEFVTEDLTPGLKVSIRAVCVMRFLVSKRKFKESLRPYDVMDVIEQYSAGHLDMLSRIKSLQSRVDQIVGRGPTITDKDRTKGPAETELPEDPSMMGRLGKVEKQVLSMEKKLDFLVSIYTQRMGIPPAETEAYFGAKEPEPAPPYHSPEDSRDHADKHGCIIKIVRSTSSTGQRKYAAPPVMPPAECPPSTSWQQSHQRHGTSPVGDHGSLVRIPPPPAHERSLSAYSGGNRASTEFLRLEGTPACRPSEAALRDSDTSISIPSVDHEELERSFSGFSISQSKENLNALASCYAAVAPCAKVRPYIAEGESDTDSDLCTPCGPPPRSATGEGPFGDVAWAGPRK
KCNQ2 pot: enhances the rat KCNQ2 potassium channel; O88943; CHO-K1 KCNQ2, FluxOR thallium flux fluorescence; active compounds read high; B-score at 10 µM; 310,000 compounds, 0.54% hits; AID 2239;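 active = fluorescence ratio B-score at least 3 SD of library B-scores, with initial fluorescence B-score within 3 of them, cut at about 5.3 in these data; same plate scores as AID 2156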;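 also: B-score of peak minus minimum over baseline fluorescence ratio after K+ and Tl+ stimulus; positive B-score means potentiation of KCNQ2 with more thallium influx and brighter signal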
* = called active by the depositor; i = inactive; nt = no result shown.

SMILES	KCNQ2 inh	KCNQ2 pot
Cc1ccc(CN(CC(O)COc2cccc3[nH]cc(C)c23)C(C)(C)C)cc1 (stereo not given)	-6.7*	-6.7
COc1ccccc1NC(=O)CCNS(=O)(=O)c1ccc2c(c1)CCN2C(C)=O	i	nt
COc1ccc(OCC(=O)N(Cc2sccc2C)C2CCS(=O)(=O)C2)cc1 (stereo not given)	i	1.1
Cc1occc1C(=O)NC(C)c1ccc2c(c1)OCO2 (stereo not given)	i	nt
S=C(NCC1CCCO1)c1ccc(Br)cc1 (stereo not given)	i	nt
CC(C)N=c1cc2n(-c3ccc(Cl)cc3)c3ccccc3nc-2cc1Nc1ccc(Cl)cc1	-8*	-8
Cn1c(C(=O)N(Cc2ccccc2)Cc2cccs2)cc2sccc21	i	nt
CN(C)CCCNC(=O)c1ccccn1	i	0.35
CC(C)C1=CC2=CCC3C(C)(C(=O)O)CCCC3(C)C2CC1 (stereo not given) (tested in a mixture with another compound)	-5.8*	-5.8
COCCNc1c(-c2ccc(OC)cc2)nc2ccc(Cl)cn12	i	nt
C=CCn1c(SCC(=O)N(C)c2c(N)n(Cc3ccccc3)c(=O)[nH]c2=O)nnc1-c1ccccc1OC	i	nt
CCN(CC)CCNCc1cc(Cl)c(OCC(=O)Nc2ccccc2)c(OC)c1	i	0.64
O=c1oc2cc(OCc3ccc(F)cc3F)ccc2cc1-c1ccc2ccccc2n1	i	0.04
CC1=C(C(=O)Nc2ccccc2F)C(c2ccsc2)C2=C(CC(c3ccccc3)CC2=O)N1 (stereo not given)	-6.1*	-6.1
Cc1ccccc1NC(=O)Cc1nnc(SCC(=O)NC2=NCCS2)n1C	i	nt
Cc1cc(NC(=S)N(CCCN2CCOCC2)Cc2ccco2)ccc1Cl	i	0.06
Nc1ncnc(Oc2cccc3cccnc23)c1[N+](=O)[O-]	i	nt
CCc1ccc2[nH]c(=O)c(-c3ccccc3)c(O)c2c1	i	1.4
COc1ccccc1OCC(=O)NNC(=O)C(=O)N1CCCC1	i	0.02
CC(C)(c1ccccc1)c1ccc(OCCn2cnc3ccccc3c2=O)cc1	-7.4*	-7.4
CCCCCOc1ccc(NC(=O)CSc2cccc3cccnc23)cc1	i	nt
Cc1sc(NC(=O)CSc2nnc(N)s2)c(C#N)c1C	i	0.97
CCCn1nc(NC(=O)COC)c2cc3cccc(C)c3nc21	i	nt
CCOCCCNc1ncnc2c1[nH]c1ccccc12	i	1.5
O=C(O)CCS(=O)(=O)c1nc(-c2cccs2)cc(C(F)(F)F)n1	i	nt
SMILES	KCNQ2 inh	KCNQ2 pot
CC(Sc1nnc(-c2ccc(Cl)cc2Cl)n1Cc1ccccc1)C(=O)Nc1nccs1 (stereo not given)	i	nt
COc1cccc(-c2nc(NCC3CCCO3)c3ccccc3n2)c1O (stereo not given)	i	nt
CCOC(=O)N1CCN(C(=O)CSC2=NS(=O)(=O)c3ccccc3N2)CC1	i	1.2
CC(=O)Nc1cccc(-c2nc3ccccc3[nH]2)c1	i	1.6
O=C(CSc1nnc(COc2cccc3ccccc23)o1)N1c2ccccc2CCc2ccccc21	-8.4*	-8.4
N#CCS(=O)(=O)c1ccccc1	i	1.2
COc1ccc(OC)c(S(=O)(=O)Nc2c(NC3CCCCC3)c3ccccc3oc2=O)c1	i	0.01
COc1ccc(CN2C(=O)c3ccc(C(=O)O)cc3C2=O)cc1	i	nt
O=C(c1cc([N+](=O)[O-])ccc1Cl)N1CCN(c2ccc([N+](=O)[O-])cc2)CC1	-6.9*	-6.9
CC(C(=O)N1CCN(Cc2ccc3c(c2)OCO3)CC1)n1cc([N+](=O)[O-])cn1 (stereo not given)	i	nt
O=C(NCC1CCCN(Cc2ccc3nonc3c2)C1)c1cccc(C(F)(F)F)c1 (stereo not given)	-5.7*	-5.7
O=C(NCCCN1CCOCC1)c1cc(-c2ccc3c(c2)OCO3)nc2ccccc12	i	nt
COc1ccc2cc(C(=O)N3CCN(c4cccc(C)c4C)CC3)[nH]c2c1	-6.2*	-6.2
CC(=O)c1ccc(NC(=S)NNC(=O)c2ccncc2)cc1	i	nt
NC(=O)CC[C@H](NC(=O)c1ccc(F)cc1)C(=O)OCC(=O)Nc1ccc(N2CCOCC2)cc1	i	0.72
COC(=O)C1=CN(c2ccc(OC)cc2)C=C(C(=O)OC)C1c1ccc([N+](=O)[O-])cc1	-5.6*	-5.6
O=C(Nc1cccc(F)c1)c1ccc(Cn2cc([N+](=O)[O-])cn2)o1	i	5.5*
Cc1ccc2oc(C(=O)N(Cc3ccncc3)CC3CCCO3)c(C)c2c1 (stereo not given)	i	nt
CC(Cc1ccccc1)NC(=O)c1cc([N+](=O)[O-])ccc1Cl (stereo not given)	i	0.45
COc1ccc(S(=O)(=O)NC(C)CCc2ccccc2)cc1 (stereo not given)	i	nt
O=c1[nH][nH]c(C(F)(F)F)c1C=NCc1cccs1	i	nt
Cc1c[nH]c2cccc(OCC(CNC(C)(C)C)OC(=O)c3ccccc3)c12 (stereo not given)	i	nt
Cc1ccc(-n2c(SCc3cn4ccsc4n3)nc3ccccc3c2=O)cc1	-5.6*	-5.6
N#Cc1c(NCCN)nc(-c2ccco2)c2c1CCCC2	i	nt
COc1ccc(C(=O)NCCc2nnc3ccc(SCC(=O)Nc4ccccc4F)nn23)cc1	i	0.65
SMILES	KCNQ2 inh	KCNQ2 pot
CCc1ccccc1S(=O)(=O)Cc1ccc(C(=O)NCc2cccs2)o1	i	nt
CN(C(=O)Nc1ccccc1)C1CCCCC1	i	0.2
CC(=O)Oc1ccc(C(=O)NCc2ccc3c(c2)OCO3)cc1	i	2.5
COc1ccc(CN(CC(O)COc2cccc3[nH]cc(C)c23)C(C)(C)C)cc1 (stereo not given)	-5.9*	-5.9
NS(=O)(=O)c1cccc(NC(=O)CC(NC(=O)c2ccccc2Cl)c2ccccc2)c1 (stereo not given)	i	0.16
CC(=O)c1cccc(NC(=O)C(OC(=O)c2ccccc2NS(=O)(=O)c2cccs2)c2ccccc2)c1 (stereo not given)	i	nt
O=C1OCC(c2ccccc2)=C1c1ccccc1	i	1
COc1cc2ccc3c(CCN(C)C)cc(OC)c(OC)c3c2cc1OC	i	1.3
COc1ccc(NC(=O)c2cccc(-c3ccc(O)cc3)c2)cn1	i	nt
CCOC(=O)N1CCC(N2C(=O)c3ccccc3C2Nc2ccc(S(=O)(=O)N(CC)CC)cc2)CC1 (stereo not given)	i	nt
Clc1ccc(SCc2cc(-c3ccc(Cl)cc3)on2)cc1	-7.5*	-7.5
CN1CCC(=NNC(=O)C(=O)Nc2ccccc2F)CC1	i	0.26
Cc1ccc(-c2cc(C(=O)Nc3nccs3)c3ccccc3n2)c(C)c1	i	nt
CC1(C)CC(n2c(=S)[nH]c3ccccc3c2=O)CCO1 (stereo not given)	i	0.74
COc1ccc(C2(c3ccc(O)cc3O)CC(c3ccccc3Cl)NC(=S)N2)cc1 (stereo not given)	i	6.1*
CC(C)OC(=O)CSc1nc2c(c(C3CC=CCC3)c1C#N)CCC2 (stereo not given)	-6*	-6
Cc1ccccc1CN(CC(=O)Nc1cccc([N+](=O)[O-])c1)S(=O)(=O)c1ccc(Cl)cc1	-6.6*	-6.6
CC(C)CN(/C=N/c1sc2c(c1C#N)CCCCC2)CC(C)C	-6.2*	-6.2
